Shown are actives, neighbours in structure and some others; about 19% of the full set was active somewhere.
DT40 TDP1 CPT: DT40-hTDP1 cell growth loss with CPT | chicken DT40 Tdp1-/-;hTDP1 cells + 20 nM CPT, ATP luminescence, 48 h | Potency, µM (titrated, usually from 46.2 µM), usual class: inhibitors | actives 12% (n = 420,000) | AID 686979; also: nearly all actives have a fitted effect of over 55% in size
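Chicken DT40 Tdp1-/- cells stably complemented with human TDP1 were seeded at 400 cells/well in medium containing 20 nM camptothecin, exposed to pin-transferred compounds, and grown at 37 °C for at least 48 hr. Viability was read as ATP luminescence.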
SW480 rereplic: inducers of DNA re-replication in SW480 colon cancer cells | Potency, µM (top dose mostly 46.1 µM), actives largely listed as activators | SW480 DNA re-replication, Hoechst DNA content imaging, 48 h | AID 624297 | actives 1.8% (n = 340,000); also: nearly all actives have a fitted effect of over 55% in size
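250 cells/well; 23 nL cpd via pin tool; 48 hr, 37 C, 5% CO2; Hoechst 40 min; imager read of total nuclear intensity, ex 405/em 500-530 nm.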
MCF10A rerep: DNA re-replication induction in MCF 10a cells. MCF 10A DNA re-replication, Hoechst nuclear intensity, 48 h. Potency, µM (titrated, usually from 46.1 µM), actives largely listed as activators. actives 2.9% (n = 350,000); also: nearly all actives have a fitted effect of over 50% in size
TDP1 cell noCPT: qHTS for Inhibitors of human tyrosyl-DNA phosphodiesterase 1 (TDP1): qHTS in cells in absence of CPT; DT40 Tdp1-/- hTDP1 cells, no CPT, ATP luminescence, 48 h; Potency, µM (series often up to 46.2 µM), hits mostly inhibitors; actives 15% (n = 420,000); AID 686978, 2013; also: nearly all actives have a fitted effect of over 55% in size
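Seeded 400 DT40-hTDP1 cells/well (vehicle DMSO, no 20 nM CPT); pinned compounds; ≥48 hr at 37 °C; CellTiter-Glo luminescence as viability measure.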
BCR signal inh: blocks chronic active B-cell receptor signaling; ABC-DLBCL IkBa-CBG/CBR reporter, luminescence ratio, 4 h; actives 0.05% (n = 340,000); Potency, µM (highest dose often 46.1 µM), hits mostly inhibitors; AID 493014; active = well fitted inhibition curve with a large enough effect in the signal ratio, with a control signal flat, not every such curve was filed as active; inconclusive = small, poorly fitted or top-dose-only effect, or effect the other way, or a change in a side signal; the % refers to the signal ratio
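Compounds up to 46 uM were incubated four hours with TMD8 cells whose green CBG68 luciferase is fused to IkappaBalpha; red CBR luminescence normalised the signal, and concentration-effect curves were fitted to fusion, red and ratio data.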
IL1B secr inh: blocks inflammasome-driven IL-1 beta release | actives 4.7% (n = 360,000) | THP-1 LPS/ATP IL-1B secretion, AlphaLISA, 16 h; active compounds read low | activity change, % at 57.5 µM; in the data active = activity change below about -50%; inconclusive = mostly about -30% to -49%
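THP-1 cells pretreated 1 hr with compounds (up to 57.5 uM final), then stimulated with LPS (250 ng/mL final) plus ATP (1.25 mM final); secreted IL-1B measured by AlphaLISA after 16 hr, decreased signal indicating inhibition.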
Numbers stand for hits; [ ] = another dose, or the depositor's remark. Unless noted, calls follow the shape of the dose curve; as a rule, active = well fitted curve in the direction sought with a large enough effect; inconclusive = small, poorly fitted or top-dose-only effect, or another doubt; inactive = no such curve, though single readings can be large; an effect the other way counts as inactive or inconclusive.

For CC(=O)Nc1cccc(N)c1 the results were DT40 TDP1 CPT inactive, SW480 rereplic inactive, MCF10A rerep inconclusive, TDP1 cell noCPT inactive, BCR signal inh inactive and IL1B secr inh inactive.
For CCSc1nnc2c(n1)OC(c1ccc(OC)c(OC)c1)N(C(C)=O)c1ccccc1-2 (configuration not stated) the results were DT40 TDP1 CPT inactive and TDP1 cell noCPT inactive.
For CCC1(c2ccc(F)cc2)NC(=O)N(CC(=O)NCc2ccc(F)cc2)C1=O (configuration not stated) the results were DT40 TDP1 CPT inactive, SW480 rereplic inactive, MCF10A rerep inactive, TDP1 cell noCPT inactive, BCR signal inh inactive and IL1B secr inh inactive.
For COc1ccc(-c2ccc3c(c2)C2CC3CCN2S(=O)(=O)c2ccccc2C)cc1 (configuration not stated) the results were DT40 TDP1 CPT inconclusive, SW480 rereplic inactive[9.22 µM], MCF10A rerep inactive, TDP1 cell noCPT 16.4µM and IL1B secr inh inactive.
CSc1ccccc1OCc1cc(C(=O)N(Cc2nccn2C)C(C)C)no1 was read as DT40 TDP1 CPT 18µM, SW480 rereplic inactive, MCF10A rerep inconclusive, TDP1 cell noCPT inconclusive, BCR signal inh inactive and IL1B secr inh inactive.
Screening COc1ccc(NC(=O)Cn2c(=O)c3cccn3c3ccccc32)cc1 returned DT40 TDP1 CPT inconclusive and TDP1 cell noCPT inactive.
Screening COc1ccc2[nH]c3c(=O)n(Cc4ccc(C(=O)N5CCC(C(N)=O)CC5)cc4)c(=S)[nH]c3c2c1 returned DT40 TDP1 CPT inconclusive, SW480 rereplic inactive, MCF10A rerep inconclusive, TDP1 cell noCPT 29.1µM, BCR signal inh inactive and IL1B secr inh inactive.
Screening CCOc1nc(Nc2ccc(OC)cc2OC)nc(OCC)n1 returned DT40 TDP1 CPT inactive, SW480 rereplic inactive, MCF10A rerep inactive, TDP1 cell noCPT 16µM, BCR signal inh inactive and IL1B secr inh inactive.
Screening COc1ccc(Cn2ccnc2SCC(=O)Nc2ccccc2F)cc1 returned DT40 TDP1 CPT inactive, SW480 rereplic inactive, MCF10A rerep inactive, TDP1 cell noCPT inactive, BCR signal inh inactive and IL1B secr inh inactive.
`O=S(=O)(c1ccc(Cl)cc1)N1CCC(c2ccncc2)CC1` gave DT40 TDP1 CPT inconclusive, TDP1 cell noCPT inconclusive and BCR signal inh inactive.
COc1ccc(-c2ccc3c(c2)C2CC3CCN2C(=O)OCc2ccccc2)cc1 (configuration not stated) was read as DT40 TDP1 CPT 16.4µM, SW480 rereplic inconclusive, MCF10A rerep inactive, TDP1 cell noCPT inconclusive and IL1B secr inh inactive.
COCCc1ncc(CN2CCCC(C(=O)Nc3cccc(-c4cccc(C)c4)c3)C2)cn1 (configuration not stated) was read as DT40 TDP1 CPT inconclusive, SW480 rereplic inconclusive, MCF10A rerep inactive, TDP1 cell noCPT 23.1µM, BCR signal inh inconclusive and IL1B secr inh inconclusive.
Screening Cc1nc2c(-c3ccc(F)cc3)c(C)nn2c(C)c1CCC(=O)Nc1ccccc1F returned DT40 TDP1 CPT inconclusive, SW480 rereplic inconclusive, MCF10A rerep inconclusive, TDP1 cell noCPT inactive, BCR signal inh inactive and IL1B secr inh inactive.
COc1ccc(N2C(=O)CC(SCC(=O)O)C2=O)cc1 (configuration not stated) was read as DT40 TDP1 CPT inactive, SW480 rereplic inactive, MCF10A rerep inactive, TDP1 cell noCPT inactive, BCR signal inh inactive and IL1B secr inh inactive.
For CC(C)(C)n1nnnc1C(c1cc2ccccc2o1)N(CCC#N)Cc1ccccc1 (configuration not stated) the results were DT40 TDP1 CPT inconclusive, TDP1 cell noCPT inconclusive and IL1B secr inh inactive.
C=CCN(CC=C)S(=O)(=O)c1ccc2nc(NC(=O)C(C)C)sc2c1 was read as DT40 TDP1 CPT 5.8µM, SW480 rereplic inconclusive, MCF10A rerep 8.2µM, TDP1 cell noCPT 2.6µM, BCR signal inh inconclusive and IL1B secr inh inactive.
`COc1cccc(CN2C(=O)C3(C(C#N)=C(N)OC4=C3C(=O)CCC4)c3ccccc32)c1` (configuration not stated) gave DT40 TDP1 CPT 0.65µM, SW480 rereplic inactive, MCF10A rerep inactive, TDP1 cell noCPT 0.92µM, BCR signal inh inactive and IL1B secr inh inactive.
